# Measurements from the supplement of paper PMC7724964.
# T1: LBR 1-67 LBR_tudor (domain begin residue: 1, domain end residue: 67), Q14739
# T1 chain: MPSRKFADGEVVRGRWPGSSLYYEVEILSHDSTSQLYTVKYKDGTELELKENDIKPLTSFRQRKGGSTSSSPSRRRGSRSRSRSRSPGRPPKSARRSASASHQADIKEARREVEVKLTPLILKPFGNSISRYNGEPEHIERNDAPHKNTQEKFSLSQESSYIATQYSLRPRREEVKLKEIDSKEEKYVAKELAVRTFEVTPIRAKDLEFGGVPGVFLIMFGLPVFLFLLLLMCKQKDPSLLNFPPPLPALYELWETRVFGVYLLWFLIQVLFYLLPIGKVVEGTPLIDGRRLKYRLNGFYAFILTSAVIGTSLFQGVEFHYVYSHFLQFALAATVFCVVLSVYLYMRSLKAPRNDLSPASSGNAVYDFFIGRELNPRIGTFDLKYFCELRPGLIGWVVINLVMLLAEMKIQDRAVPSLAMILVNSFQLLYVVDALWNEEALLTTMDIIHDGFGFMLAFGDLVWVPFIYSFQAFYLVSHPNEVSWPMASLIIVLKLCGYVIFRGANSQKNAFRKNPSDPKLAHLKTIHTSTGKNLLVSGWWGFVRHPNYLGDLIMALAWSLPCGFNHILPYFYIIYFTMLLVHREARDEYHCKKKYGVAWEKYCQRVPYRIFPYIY
# T2: IRS1 157-267 IRS (domain begin residue: 157, domain end residue: 267), P35568
# T2 chain: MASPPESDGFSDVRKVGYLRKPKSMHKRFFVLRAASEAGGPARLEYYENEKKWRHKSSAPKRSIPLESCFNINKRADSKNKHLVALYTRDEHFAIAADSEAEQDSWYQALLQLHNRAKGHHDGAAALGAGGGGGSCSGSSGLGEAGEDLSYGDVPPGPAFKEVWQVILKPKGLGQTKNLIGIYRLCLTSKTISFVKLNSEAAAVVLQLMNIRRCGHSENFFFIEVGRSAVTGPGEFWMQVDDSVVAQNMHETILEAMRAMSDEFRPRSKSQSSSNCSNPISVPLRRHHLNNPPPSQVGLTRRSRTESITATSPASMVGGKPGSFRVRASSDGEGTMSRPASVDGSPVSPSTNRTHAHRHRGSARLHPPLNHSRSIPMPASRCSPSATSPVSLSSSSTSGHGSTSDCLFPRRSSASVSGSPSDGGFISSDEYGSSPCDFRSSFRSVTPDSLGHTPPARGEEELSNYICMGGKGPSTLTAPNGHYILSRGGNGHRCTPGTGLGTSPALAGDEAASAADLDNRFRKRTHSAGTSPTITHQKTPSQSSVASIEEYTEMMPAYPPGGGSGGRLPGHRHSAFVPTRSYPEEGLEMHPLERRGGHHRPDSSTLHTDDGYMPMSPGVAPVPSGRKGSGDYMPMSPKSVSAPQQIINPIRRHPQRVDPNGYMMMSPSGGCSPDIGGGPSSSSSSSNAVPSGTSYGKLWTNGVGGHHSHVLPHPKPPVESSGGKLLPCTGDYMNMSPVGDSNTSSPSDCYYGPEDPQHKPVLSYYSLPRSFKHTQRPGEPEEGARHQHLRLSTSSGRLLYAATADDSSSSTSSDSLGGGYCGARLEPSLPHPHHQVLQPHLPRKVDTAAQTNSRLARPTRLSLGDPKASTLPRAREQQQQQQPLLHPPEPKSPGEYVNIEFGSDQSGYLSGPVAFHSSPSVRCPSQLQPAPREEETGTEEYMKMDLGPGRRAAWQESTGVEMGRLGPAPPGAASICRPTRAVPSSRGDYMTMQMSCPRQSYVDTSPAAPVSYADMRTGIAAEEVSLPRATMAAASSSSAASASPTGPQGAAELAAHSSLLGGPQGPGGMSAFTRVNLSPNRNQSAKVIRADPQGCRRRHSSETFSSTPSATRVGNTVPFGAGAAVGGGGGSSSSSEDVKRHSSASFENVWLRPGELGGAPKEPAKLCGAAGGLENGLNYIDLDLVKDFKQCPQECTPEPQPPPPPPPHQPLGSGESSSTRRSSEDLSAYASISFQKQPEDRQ
# T3: LRP5 340-601 Ldl_recept_b (domain begin residue: 340, domain end residue: 601), O75197
# T3 chain: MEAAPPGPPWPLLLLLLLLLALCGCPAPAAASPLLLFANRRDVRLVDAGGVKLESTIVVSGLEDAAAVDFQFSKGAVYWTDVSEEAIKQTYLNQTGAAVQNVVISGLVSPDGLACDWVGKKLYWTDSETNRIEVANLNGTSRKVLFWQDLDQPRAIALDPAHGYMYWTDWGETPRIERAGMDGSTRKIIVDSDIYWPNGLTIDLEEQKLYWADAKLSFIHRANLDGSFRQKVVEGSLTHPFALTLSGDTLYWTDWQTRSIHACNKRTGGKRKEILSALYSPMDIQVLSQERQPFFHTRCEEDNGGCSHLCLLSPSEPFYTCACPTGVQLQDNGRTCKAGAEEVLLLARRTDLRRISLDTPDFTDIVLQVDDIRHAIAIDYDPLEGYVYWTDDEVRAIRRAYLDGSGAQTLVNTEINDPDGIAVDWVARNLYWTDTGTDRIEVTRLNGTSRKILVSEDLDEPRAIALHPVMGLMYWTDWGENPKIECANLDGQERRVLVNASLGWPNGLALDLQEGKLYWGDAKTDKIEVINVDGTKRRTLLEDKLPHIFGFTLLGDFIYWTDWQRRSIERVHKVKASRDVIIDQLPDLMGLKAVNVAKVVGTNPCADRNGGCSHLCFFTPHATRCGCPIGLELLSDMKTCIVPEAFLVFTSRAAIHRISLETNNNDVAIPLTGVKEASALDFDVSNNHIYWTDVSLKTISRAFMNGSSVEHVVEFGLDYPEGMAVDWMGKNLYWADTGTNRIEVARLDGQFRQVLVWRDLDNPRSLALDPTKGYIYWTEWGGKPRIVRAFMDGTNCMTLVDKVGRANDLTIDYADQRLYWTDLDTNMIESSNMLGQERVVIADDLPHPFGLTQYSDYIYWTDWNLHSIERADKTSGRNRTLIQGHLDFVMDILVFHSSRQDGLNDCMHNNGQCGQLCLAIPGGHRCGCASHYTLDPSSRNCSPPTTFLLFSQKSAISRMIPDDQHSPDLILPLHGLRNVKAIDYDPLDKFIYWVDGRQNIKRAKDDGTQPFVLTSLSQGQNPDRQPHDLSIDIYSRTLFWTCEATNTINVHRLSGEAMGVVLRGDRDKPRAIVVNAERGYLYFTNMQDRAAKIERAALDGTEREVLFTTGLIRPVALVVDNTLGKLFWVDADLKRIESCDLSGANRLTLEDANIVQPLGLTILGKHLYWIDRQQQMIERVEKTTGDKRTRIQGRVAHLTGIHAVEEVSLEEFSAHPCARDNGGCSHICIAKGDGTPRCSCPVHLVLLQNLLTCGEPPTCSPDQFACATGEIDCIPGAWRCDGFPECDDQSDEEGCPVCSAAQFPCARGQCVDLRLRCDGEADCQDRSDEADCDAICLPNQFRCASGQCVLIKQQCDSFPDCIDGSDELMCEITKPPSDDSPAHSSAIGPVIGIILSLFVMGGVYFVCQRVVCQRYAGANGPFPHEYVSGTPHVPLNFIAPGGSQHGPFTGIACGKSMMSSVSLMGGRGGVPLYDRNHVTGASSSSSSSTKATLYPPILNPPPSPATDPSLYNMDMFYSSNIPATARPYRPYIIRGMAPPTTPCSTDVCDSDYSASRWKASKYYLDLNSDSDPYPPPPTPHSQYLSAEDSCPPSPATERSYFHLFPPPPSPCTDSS
# T4: ZGPAT 120-268 zf-CCCH+TUDOR (domain begin residue: 120, domain end residue: 268), Q8N5A5
# T4 chain: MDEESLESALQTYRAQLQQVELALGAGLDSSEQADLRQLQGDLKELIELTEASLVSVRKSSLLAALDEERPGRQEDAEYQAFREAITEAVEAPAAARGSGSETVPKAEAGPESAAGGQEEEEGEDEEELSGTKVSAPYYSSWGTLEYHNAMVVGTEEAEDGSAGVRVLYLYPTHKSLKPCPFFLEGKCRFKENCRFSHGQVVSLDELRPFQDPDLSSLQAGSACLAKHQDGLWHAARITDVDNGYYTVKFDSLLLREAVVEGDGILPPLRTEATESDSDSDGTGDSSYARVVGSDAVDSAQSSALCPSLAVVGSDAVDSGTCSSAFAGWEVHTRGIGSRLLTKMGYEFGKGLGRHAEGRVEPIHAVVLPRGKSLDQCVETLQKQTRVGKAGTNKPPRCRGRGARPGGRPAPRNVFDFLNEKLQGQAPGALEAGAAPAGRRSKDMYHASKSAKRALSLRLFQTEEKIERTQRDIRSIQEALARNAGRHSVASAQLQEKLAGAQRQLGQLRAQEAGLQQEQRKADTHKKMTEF
# Key:
# Assay in all cases: phage ELISA signal ratio (GST-PRM binding over GST background); higher = stronger binding of peptide-phage to the PRM
# [1] = target: KDM6A 1-520 TPR_8 (domain begin residue: 1, domain end residue: 520), O15550
# Summary of the method: (§1)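 Human peptide recognition domains were expressed in 96-well plates as fusions to the C-terminus of glutathione S-transferase (GST) and selected against an M13 phage library displaying randomized hexadecapeptides, cysteine-free and glycine-flanked, on the gene-8 major coat protein. Five selection rounds were run, and approximately 48 individual clones from rounds 4 and 5 were tested by phage ELISA. Each value is the ELISA signal on the GST-domain fusion divided by the signal on GST alone. Positive clones were sequenced.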
# [2] = target: T1, LBR 1-67 LBR_tudor (domain begin …
# Summary of the method: as §1
# [3] = target: T2, IRS1 157-267 IRS (domain begin residue: …
# Summary of the method: as §1
# [4] = target: KMT2C 995-1055 PHD (domain begin residue: 995, domain end residue: 1055)
# Summary of the method: as §1
# [5] = target: KPNB1 1-876 IBN_N+Arm (domain begin residue: 1, domain end residue: 876), Q14974
# Summary of the method: as §1
# [6] = target: T3, LRP5 340-601 Ldl_recept_b (domain begin …
# Summary of the method: as §1
# [7] = target: KARS 71-214 tRNA_anti-codon (domain begin residue: 71, domain end residue: 214), Q15046
# Summary of the method: as §1
# [8] = target: HSPA9 438-651 HSP70 (domain begin residue: 438, domain end residue: 651), P38646
# Summary of the method: as §1
# [9] = target: MAD2L1 2-205 HORMA (domain begin residue: 2, domain end residue: 205), Q13257
# Summary of the method: as §1
# [10] = target: KMT2C 1055-1137 PHD (domain begin residue: 1055, domain end residue: 1137)
# Summary of the method: as §1
# [11] = target: SETD1A 2-220 RRM_1 (domain begin residue: 2, domain end residue: 220), O15047
# Summary of the method: as §1
# [12] = target: T4, ZGPAT 120-268 zf-CCCH+TUDOR (domain …
# Summary of the method: as §1
# KPNB1 1-876 IBN_N+Arm (domain begin residue: 1, domain end residue: 876), Q14974, sequence (Q14974 whole entry): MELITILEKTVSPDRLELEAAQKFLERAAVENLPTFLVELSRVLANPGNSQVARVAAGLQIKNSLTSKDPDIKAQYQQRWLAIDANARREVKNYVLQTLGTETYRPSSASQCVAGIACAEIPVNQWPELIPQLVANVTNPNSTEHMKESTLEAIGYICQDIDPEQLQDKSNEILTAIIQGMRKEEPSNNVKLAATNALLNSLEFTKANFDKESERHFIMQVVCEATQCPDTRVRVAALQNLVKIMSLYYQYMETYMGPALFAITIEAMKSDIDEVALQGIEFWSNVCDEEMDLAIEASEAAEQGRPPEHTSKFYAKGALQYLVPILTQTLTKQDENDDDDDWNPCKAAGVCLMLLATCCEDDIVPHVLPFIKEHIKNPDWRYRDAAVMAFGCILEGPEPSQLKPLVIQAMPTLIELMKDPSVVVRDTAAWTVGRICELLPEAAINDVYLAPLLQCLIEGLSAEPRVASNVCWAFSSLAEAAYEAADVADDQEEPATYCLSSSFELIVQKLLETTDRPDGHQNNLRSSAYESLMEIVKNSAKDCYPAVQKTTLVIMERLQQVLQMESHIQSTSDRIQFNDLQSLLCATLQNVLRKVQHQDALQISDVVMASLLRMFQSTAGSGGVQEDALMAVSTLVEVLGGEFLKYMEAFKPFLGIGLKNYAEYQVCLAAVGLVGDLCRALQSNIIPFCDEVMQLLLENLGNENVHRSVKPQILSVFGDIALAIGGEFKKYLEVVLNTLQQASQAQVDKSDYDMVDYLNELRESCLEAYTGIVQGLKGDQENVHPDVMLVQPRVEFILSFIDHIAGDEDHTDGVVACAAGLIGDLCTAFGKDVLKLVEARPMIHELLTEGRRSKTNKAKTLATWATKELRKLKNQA
# KDM6A 1-520 TPR_8 (domain begin residue: 1, domain end residue: 520), O15550, sequence (O15550 whole entry, the tested form may be a part): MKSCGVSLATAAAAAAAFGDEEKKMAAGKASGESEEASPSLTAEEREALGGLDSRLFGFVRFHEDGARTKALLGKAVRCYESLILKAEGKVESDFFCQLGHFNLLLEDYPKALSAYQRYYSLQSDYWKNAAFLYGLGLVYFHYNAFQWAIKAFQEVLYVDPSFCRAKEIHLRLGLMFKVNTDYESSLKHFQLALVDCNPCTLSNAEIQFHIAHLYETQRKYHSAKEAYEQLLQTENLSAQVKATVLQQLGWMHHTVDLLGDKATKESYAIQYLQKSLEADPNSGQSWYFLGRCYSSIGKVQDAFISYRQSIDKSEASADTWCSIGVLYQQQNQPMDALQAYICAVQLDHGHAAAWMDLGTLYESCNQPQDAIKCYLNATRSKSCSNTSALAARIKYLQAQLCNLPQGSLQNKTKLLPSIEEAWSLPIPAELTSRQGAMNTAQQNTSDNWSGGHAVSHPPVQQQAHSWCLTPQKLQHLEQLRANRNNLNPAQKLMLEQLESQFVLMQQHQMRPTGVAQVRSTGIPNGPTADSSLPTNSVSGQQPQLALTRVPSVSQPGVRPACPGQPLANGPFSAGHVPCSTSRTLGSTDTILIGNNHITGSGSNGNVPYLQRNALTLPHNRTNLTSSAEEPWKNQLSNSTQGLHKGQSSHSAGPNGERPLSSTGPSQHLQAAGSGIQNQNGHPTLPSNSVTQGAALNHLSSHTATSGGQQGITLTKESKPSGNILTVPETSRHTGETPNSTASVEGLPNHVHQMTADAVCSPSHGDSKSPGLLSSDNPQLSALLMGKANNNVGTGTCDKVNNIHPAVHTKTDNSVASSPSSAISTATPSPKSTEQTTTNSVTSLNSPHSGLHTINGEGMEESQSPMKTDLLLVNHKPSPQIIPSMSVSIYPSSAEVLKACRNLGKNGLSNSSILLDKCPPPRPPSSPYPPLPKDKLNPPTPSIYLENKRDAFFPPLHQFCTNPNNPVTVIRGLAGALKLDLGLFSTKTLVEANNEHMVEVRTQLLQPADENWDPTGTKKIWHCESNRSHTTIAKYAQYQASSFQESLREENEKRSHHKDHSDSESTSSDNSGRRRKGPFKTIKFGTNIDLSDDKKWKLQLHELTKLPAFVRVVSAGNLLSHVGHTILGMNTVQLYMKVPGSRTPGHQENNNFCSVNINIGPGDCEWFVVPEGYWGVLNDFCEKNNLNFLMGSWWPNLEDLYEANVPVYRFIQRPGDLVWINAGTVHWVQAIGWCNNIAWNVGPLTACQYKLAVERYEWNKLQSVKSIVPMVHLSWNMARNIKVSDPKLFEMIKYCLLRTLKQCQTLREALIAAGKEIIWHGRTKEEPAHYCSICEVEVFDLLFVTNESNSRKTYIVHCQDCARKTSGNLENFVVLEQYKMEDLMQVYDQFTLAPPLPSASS
# KARS 71-214 tRNA_anti-codon (domain begin residue: 71, domain end residue: 214), Q15046, sequence (Q15046 whole entry, looked up, tested part not stated): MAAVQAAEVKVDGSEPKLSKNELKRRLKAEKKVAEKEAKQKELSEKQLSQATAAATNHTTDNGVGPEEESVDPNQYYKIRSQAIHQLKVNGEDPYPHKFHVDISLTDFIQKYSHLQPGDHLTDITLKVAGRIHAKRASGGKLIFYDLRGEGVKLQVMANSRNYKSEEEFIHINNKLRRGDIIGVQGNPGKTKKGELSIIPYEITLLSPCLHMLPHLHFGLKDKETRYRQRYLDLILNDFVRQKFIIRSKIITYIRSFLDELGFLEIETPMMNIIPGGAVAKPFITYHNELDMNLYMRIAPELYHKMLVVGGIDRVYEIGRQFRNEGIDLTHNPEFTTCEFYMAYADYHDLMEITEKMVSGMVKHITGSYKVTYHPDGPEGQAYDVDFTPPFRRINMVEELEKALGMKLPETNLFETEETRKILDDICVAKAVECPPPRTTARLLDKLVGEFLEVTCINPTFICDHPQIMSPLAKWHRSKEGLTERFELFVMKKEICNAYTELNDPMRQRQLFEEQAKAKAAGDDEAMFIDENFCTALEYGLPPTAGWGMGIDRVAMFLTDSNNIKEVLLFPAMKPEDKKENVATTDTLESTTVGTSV
# HSPA9 438-651 HSP70 (domain begin residue: 438, domain end residue: 651), P38646, sequence (P38646 whole entry): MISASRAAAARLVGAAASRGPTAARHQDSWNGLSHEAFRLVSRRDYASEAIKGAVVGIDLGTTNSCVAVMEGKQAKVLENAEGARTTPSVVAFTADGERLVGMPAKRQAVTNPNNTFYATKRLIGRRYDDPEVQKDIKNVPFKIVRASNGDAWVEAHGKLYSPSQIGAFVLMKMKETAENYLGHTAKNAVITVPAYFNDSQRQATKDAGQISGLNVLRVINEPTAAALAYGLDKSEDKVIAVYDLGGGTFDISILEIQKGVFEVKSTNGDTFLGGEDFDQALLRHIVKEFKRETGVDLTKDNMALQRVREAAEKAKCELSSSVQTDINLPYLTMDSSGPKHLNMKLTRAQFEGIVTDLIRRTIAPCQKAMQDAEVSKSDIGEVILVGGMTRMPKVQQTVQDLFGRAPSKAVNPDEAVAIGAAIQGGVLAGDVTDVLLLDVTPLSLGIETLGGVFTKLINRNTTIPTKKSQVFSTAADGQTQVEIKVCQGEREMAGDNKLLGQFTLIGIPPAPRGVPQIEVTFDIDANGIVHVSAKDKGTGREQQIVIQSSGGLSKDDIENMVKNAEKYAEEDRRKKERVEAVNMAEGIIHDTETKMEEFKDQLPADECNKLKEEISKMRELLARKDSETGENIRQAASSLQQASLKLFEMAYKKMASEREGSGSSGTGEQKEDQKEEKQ
# MAD2L1 2-205 HORMA (domain begin residue: 2, domain end residue: 205), Q13257, sequence (Q13257 whole entry): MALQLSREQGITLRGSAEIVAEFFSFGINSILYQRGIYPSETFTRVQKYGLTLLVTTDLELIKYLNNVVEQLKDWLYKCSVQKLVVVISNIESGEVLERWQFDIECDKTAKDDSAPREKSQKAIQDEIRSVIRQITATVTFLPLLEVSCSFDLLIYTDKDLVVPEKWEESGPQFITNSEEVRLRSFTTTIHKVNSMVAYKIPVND
binder,measurement,setting,value
WENIWDDMIEQIIIPQ,phage ELISA signal ratio,[1],8.83
PFTAFFVMMEWVQVPK,phage ELISA signal ratio,[2],2.52
YMEMVWDTIQIQPPQD,phage ELISA signal ratio,[1],6.38
FHGIWVQDELRVWMMD,phage ELISA signal ratio,[2],8.63
GYENWIPEGYRWQDWK,phage ELISA signal ratio,[3],18
IYLDQWFEEISTYVPA,phage ELISA signal ratio,[1],8.33
VKTPVEDWKYLTFYYI,phage ELISA signal ratio,[4],6.07
PWPQEYTTDLTSVFWF,phage ELISA signal ratio,[5],19.7
EWSSNEWWDAYSAMTV,phage ELISA signal ratio,[6],7.31
DWEWYQYFNAPQPVKG,phage ELISA signal ratio,[7],25.1
LDWMSMFDDYSSLFSV,phage ELISA signal ratio,[5],16.8
MDMIWDQILPDQFLSK,phage ELISA signal ratio,[1],6.37
WAEELYHSTQWLGVTE,phage ELISA signal ratio,[1],5.83
NYIEHMYDSMMYGSMT,phage ELISA signal ratio,[1],8.78
VITMDQSQWDDVMFWL,phage ELISA signal ratio,[8],27.3
YDFGPFMGVGAPSFQF,phage ELISA signal ratio,[5],9.88
PYDNYRVVQIPWLFSD,phage ELISA signal ratio,[2],3.18
WGWDDIPALQEMKPTN,phage ELISA signal ratio,[1],7.16
QQQKHPNFALHYHQDQ,phage ELISA signal ratio,[2],6.64
VEVDYFNSMYEAMSFM,phage ELISA signal ratio,[1],4.78
WSWPDLDVVQDMIVAE,phage ELISA signal ratio,[1],5.09
ETWADYFNVPISWIHE,phage ELISA signal ratio,[7],18.1
SGEWFKLPSFDEPRKG,phage ELISA signal ratio,[9],6.3
DNYMESMYEAMGDPKK,phage ELISA signal ratio,[10],6.88
HYMEMLYEQLAISQAI,phage ELISA signal ratio,[1],5.05
YNFIESMYTMEPMPMH,phage ELISA signal ratio,[2],3.33
same,phage ELISA signal ratio,[11],4.24
same,phage ELISA signal ratio,[12],3.65
PHEFQWALWPSGVFVF,phage ELISA signal ratio,[5],14
SIKGIYIDDVLRLIDQ,phage ELISA signal ratio,[4],6.63
